# This excerpt belongs to a sample that is enriched for hits.
# Dicer inh = inhibitors of Dicer pre-microRNA processing, primary screen, biochemical, cat-ELCCA, chemiluminescence | Endoribonuclease Dicer (Homo sapiens), Q9UPY3 | cat-ELCCA pre-miR-21 Dicer processing; active compounds read high | z-score at 25 µM | actives 6% (n = 47,000) | AID 1347074, 2019; in the data active = z-score above about 3, passing the limit was not always enough;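 note: plate controls were vehicle for no effect and no enzyme for full effect; higher signal means more uncleaved substrate so more Dicer inhibition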
# Numbers without * were called inactive.
SMILES,Dicer inh
COc1ccc(/C=C2N=C(/C=C/c3ccccc3)OC/2=O)cc1,4.4*
Cc1ccc(S(=O)(=O)N2CCN(C(=O)CSc3nnc(N)s3)C2)cc1,0.03
Nc1ncnc2c1ncn2CC(O)CO (configuration not stated),6.8*
CNc1ccccc1C(=O)NCc1cccs1,-0.62
O=C(Nc1cc(C(F)(F)F)cc(C(F)(F)F)c1)C(Sc1ccccn1)c1ccccc1 (configuration not stated),2.3
Cc1nn(C(=O)CNS(=O)(=O)c2ccc(Cl)cc2)c(C)c1Sc1ccc(Cl)cc1,1.7
Nc1cc(Cl)ccc1Oc1ccccc1,2.7
Clc1ccc(CN2CCCNCC2)c(Cl)c1,-1.1
CC(C)NC(=O)c1cc2n(n1)C(C(F)(F)F)CC(c1ccc(Br)cc1)N2 (configuration not stated),1.8
Nc1ccc(Oc2ccccc2)cc1,5*
CCSc1nc2ccccc2nc1SCC,-0.16
O=c1[nH]c2c(F)cccc2c(O)c1-c1ccccc1,-0.48
COC(=O)C1=C(C)NC2=C(C(=O)c3ccccc32)C1c1ccccc1OCc1cccc(F)c1 (configuration not stated),-0.04
O=C(/C=C/c1ccccc1)NC(=S)Nc1ccc(OC(F)(F)F)cc1,-0.76
N#CC(=Nc1ccc(F)cc1)C1=C(O)c2ccccc2C1=O,0.82
O=C(CSc1nn2cnnc2s1)N1CCc2ccccc21,3.1*
CC1CCN(Cc2cc(Cl)c(O)c3ncccc23)CC1,-0.42

# Bioassay records (PubChem BioAssay)
